Laboratory results taken from PubChem BioAssay AID909 (National Center for Advancing Translational Sciences (NCATS), 2007).
The other results are listed elsewhere or left out. Inconclusive results are not listed. Unmarked numbers belong to inactive results. Calls of active or inactive are those of the source. Calls come from the whole dose curve; as a rule, active = well fitted inhibition curve with a large enough effect in the main read-out, with a control signal flat; inconclusive = small, poorly fitted or top-dose-only effect, or a change in a side signal; inactive = no such curve, though single readings can be large or run the other way.

These compounds were tested against Caspase-7 (Homo sapiens) (UniProt P55210) (assay: Concentration-Response Counterscreen for Redox Active Inhibitors of Caspase-7: Catalase). Settings: Caspase-7 Ac-DEVD-AFC fluorescence rate, catalase buffer; series mostly up to 57.5 µM; activity, negative = inhibition: at the top concentration.
Caspase-7 (Homo sapiens), sequence (P55210 24-198 limits assumed): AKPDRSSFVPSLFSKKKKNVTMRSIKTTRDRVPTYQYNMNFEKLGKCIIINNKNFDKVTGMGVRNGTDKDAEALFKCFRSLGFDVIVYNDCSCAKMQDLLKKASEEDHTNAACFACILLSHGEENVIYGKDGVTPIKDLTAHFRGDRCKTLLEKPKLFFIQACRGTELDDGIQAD
Caspase-7 (Homo sapiens), sequence (P55210 207-303 limits assumed): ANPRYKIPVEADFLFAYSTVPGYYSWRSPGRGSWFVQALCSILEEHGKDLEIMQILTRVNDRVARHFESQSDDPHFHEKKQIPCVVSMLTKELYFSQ
Source text: NIH Molecular Libraries Screening Centers Network [MLSCN] NIH Chemical Genomics Center [NCGC] MLSCN Grant: 1 X01 MH078950-01 PI Name: Dr. James Wells, Dr. Enrique Perez-Paya, Dr.Janice Williams, Dr. Dennis Wolan, a person NCGC Assay Overview: The caspases (Cysteine Aspartyl Protease) comprise a related family of 14 dimeric proteases that are critical mediators of apoptosis (programmed cell death) and inflammation. The caspases represent an important class of drug targets for stroke, ischemia, cancer and inflammatory diseases. […] One goal of this project was to identify compounds that act as allosteric inhibitors via stabilizing the procaspase form of the enzyme. […] After initiation of the assay with substrate the plates were rapidly read using an automated robotic system (Kalypsys, Inc.) to maintain consistent timing. […]
NCGC Assay Protocol Summary: Caspase 7 was prepared in buffer (50 mM HEPES pH 7.5, 50 mM KCl, 200 mM NaCl, 50 units/well catalase (from bovine liver, Sigma cat#100), 0.1% CHAPS) at a concentration of 66.6 nM and 3 uL was dispensed to all wells using black solid Kalypsys 1536-well plates. […] The plates were then exposed using 405 nm excitation/520 nm emission filters for 4 sec and read at 20 sec intervals for 3 min. […]
`CCN1C(=O)/C(=C2/Sc3ccccc3N2CCCS(=O)(=O)O)SC1=S` was tested, and the “activity, negative = inhibition” value was -22.9%.
`N#CC1=C(N)Oc2cc(O)ccc2C1C1CCCCC1` (configuration not stated) was tested, and the Potency was 31.6 µM (active).
